D1 ag: Allosteric Agonists of the Human D1 Dopamine Receptor: qHTS. D(1A) dopamine receptor (Homo sapiens), P21728. HEK293 T-REx D1 cells, calcium flux, agonist mode. activation, % at 2 µM. 1% of 360,000 active. AID 504660, 2011; in the data active means activation above about 30%; further: 0% is about no effect
Target sequence (P21728 whole entry, looked up): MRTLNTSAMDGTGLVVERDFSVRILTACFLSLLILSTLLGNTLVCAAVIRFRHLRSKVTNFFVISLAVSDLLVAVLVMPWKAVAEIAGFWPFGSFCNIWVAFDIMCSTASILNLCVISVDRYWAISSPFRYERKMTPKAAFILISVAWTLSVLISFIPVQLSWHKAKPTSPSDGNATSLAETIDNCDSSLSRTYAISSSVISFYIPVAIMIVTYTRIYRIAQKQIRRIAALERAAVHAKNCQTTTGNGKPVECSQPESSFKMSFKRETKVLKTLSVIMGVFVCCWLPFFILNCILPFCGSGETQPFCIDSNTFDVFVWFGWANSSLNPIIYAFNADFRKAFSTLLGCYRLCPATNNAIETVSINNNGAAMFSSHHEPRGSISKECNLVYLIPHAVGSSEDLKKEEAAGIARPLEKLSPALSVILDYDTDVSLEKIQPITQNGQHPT
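Inducible HEK293 T-REx D1 cells, force-coupled to calcium signalling, were plated at 4000 cells/well with tetracycline and held overnight at 30 C. After no-wash calcium dye loading, compound-evoked calcium rise over 180 s flagged agonists.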
D1 potentiator: Potentiators of Human D1 Dopamine Receptor: qHTS | D(1A) dopamine receptor (Homo sapiens), P21728 | HEK293 TREx D1 cells, calcium flux, dopamine EC20 potentiation | potentiation, % at 10 µM | 0.036% of 360,000 active | AID 504651, 2011; in the data active means potentiation above about 30%; further: 0% is about no effect
D1 antagonist: Antagonist of Human D 1 Dopamine Receptor: qHTS. D(1A) dopamine receptor (Homo sapiens), P21728. HEK293 TREx D1 cells, calcium flux, dopamine EC80; stronger effect = lower value. activity change, negative = inhibition, % at 10 µM. 3.2% of 360,000 active. AID 504652, 2011; in the data active means activity change below about -30%; further: on the % scale 0 is the no-effect control and ±100 the full control effect
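After overnight tetracycline induction at 30 C, force-coupled D1 HEK293 cells took up a no-wash calcium dye at room temperature. Compounds were added and monitored 180 s, and the response to EC80 dopamine was then recorded.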
TRHR enhancer-1: qHTS for Small Molecule Agonists and Allosteric Enhancers of Human TRH Receptor: Primary Screen for Enhancers. AID 493056, 2011. 0.66% of 360,000 active. Thyrotropin-releasing hormone receptor (Homo sapiens), P34981. TRHR cells, fluo-8 calcium fluorescence, EC20 TRH enhancement. enhancement, % at 2 µM; in the data active means enhancement above about 30%; further: 0% is about no effect
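TRHR-expressing cells loaded with fluo-8 calcium dye were read kinetically (ex 480/em 530) during compound addition, then stimulated with an EC20 of TRH (10 nM final). Enhancement of the Gq-mediated intracellular calcium response was scored.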
TRHR agonist-1: qHTS for Small Molecule Agonists and Allosteric Enhancers of Human TRH Receptor: Primary Screen for Agonists | TRHR cells, calcium flux fluo-8, FDSS agonist mode | activation, % at 2 µM | 0.18% of 360,000 active | AID 493084, 2011; in the data active means activation above about 30%; further: 0% is about no effect
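Agonist-mode FDSS calcium read (Ex 480/Em 530, 1 s cycles) in 1536-well TRHR cells with fluo-8 dye, after 10-cycle baseline and 23 nL compound addition; TRH at EC20 (10 nM final) added afterwards for the enhancer phase.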
TRHR enhancer-2: qHTS for Small Molecule Agonists and Allosteric Enhancers of Human TRH Receptor: Confirmation Screen for Enhancers | TRH receptor cell assay, enhancer confirmation qHTS | AID 493076, 2011 | shares compounds with TRHR enhancer-1 | 970 tested, under 10 active | activity change, negative = inhibition, % at 46.1 µM;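 further: compound effect scored on response to added TRH at EC20 of 10 nM; 0% is about no effect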
TRHR agonist-2: qHTS for Small Molecule Agonists and Allosteric Enhancers of Human TRH Receptor: Confirmation Screen for Agonists; shares compounds with TRHR enhancer-1; TRHR-expressing cells, agonist activation read-out; Potency, µM (titrated, usually from 46.1 µM), for the others: top-dose activation, hits mostly activators; 8% of 970 active; AID 493078, 2011; further: potency means the concentration at half of the fitted maximal effect; 0% is about no effect; nearly all actives have a fitted effect of over 75% in size
An asterisk follows results filed as active; ? = inconclusive; . = not tested or not shown; ! = not confirmed by another sample. This is a sample that favours compounds with a hit; in the whole collection about 4.6% have one here. Unless noted, the call rests on the fitted dose curve; in most records, active means well fitted curve in the direction sought with a large enough effect; inconclusive means small, poorly fitted or top-dose-only effect, or another doubt; inactive means no such curve, though single readings can be large; an effect the other way counts as inactive or inconclusive.

SMILES | D1 ag | D1 potentiator | D1 antagonist | TRHR enhancer-1 | TRHR agonist-1 | TRHR enhancer-2 | TRHR agonist-2
Cc1ccc(S(=O)(=O)NC(C)c2ccccc2)cc1[N+](=O)[O-] (stereo unspecified) | 1 | 1 | 1 | 58* | 0 | 2 | 0%
CC1CCCCN1CCNC(=O)CN1C(=O)COc2ccccc21 (stereo unspecified) | 2 | -1 | 2 | 51* | 0 | 5 | 1%
CCSc1nnc(NC(=O)c2cc(C)on2)s1 | 0 | 0 | -4 | 12 | 1 | . | .
CSCCC(NC(=O)c1ccc(Cl)c([N+](=O)[O-])c1)C(=O)N1CCN(C/C=C/c2ccccc2)CC1 (stereo unspecified) | 0 | -4 | 4 | 66* | 0 | -2 | 1%
OCCC1CN(CC2CC2)CCN1Cc1ccc(F)c(F)c1 (stereo unspecified) | 3 | 0 | -8 | -4 | 0 | . | .
Cn1nc(C(=O)NCc2ccc(F)cc2)cc1C(=O)NCc1ccc(F)cc1 | 6 | -8 | -15 | 46* | 0 | -7 | 1%
COc1ccc(Cl)cc1NC(=O)C(C)OC(=O)C1=NNC(=O)CC1 (stereo unspecified) | 0 | -2 | -66* | 2 | 0 | . | .
COc1ccc(-c2noc(N3CCC(C(=O)Nc4ccc(F)cc4F)CC3)n2)cc1 | 8 | -10 | 0 | 14 | -1 | . | .
CCOC(=O)N1CCN(S(=O)(=O)c2ccc(OC)c(OC)c2)CC1 | 0 | 1 | 1 | -5 | 1 | . | .
O=C(Nc1ccccc1C(F)(F)F)C1CCN(c2nnc(-n3cccc3)s2)CC1 | 7 | -5 | -12 | 7 | -2 | . | .
CC1CCCC(C)N1C(=O)COC(=O)CSc1ccc([N+](=O)[O-])cc1 (stereo unspecified) | 10 | -5 | -25 | -3 | 0 | . | .
CCOc1cc(C(C(=O)NCC2CCCO2)N(C(=O)Cn2nnc3ccccc32)c2ccc(C(C)=O)cc2)ccc1O (stereo unspecified) | -2 | -3 | 6 | 0 | 0 | . | .
CC(=O)Nc1ccc(NC(=O)C(C)OC(=O)c2c(C)nn(-c3ccccc3)c2Cl)cc1 (stereo unspecified) | 2 | . | -1 | -1 | 0 | . | .
CCCNC(=O)c1ccc2nc(-c3ccccc3)c(-c3ccccc3)nc2c1 | 3 | 0 | -14 | 5 | 0 | . | .
Cc1ccccc1NC(=O)Cn1c(SCC(=O)Nc2ccc(F)cc2)nc2ccccc21 | 1 | 0 | -80* | -2 | 0 | . | .
COc1ccccc1/C=N/NC(=O)c1ccc(NC(=O)c2ccccc2Br)cc1 | 10 | -2 | -28 | 4 | 0 | . | .
COc1cc(S(=O)(=O)Nc2ccccc2C)ccc1NC(=O)c1ccncc1 | 2 | -8 | -29 | 3 | 0 | . | .
N#Cc1c(N)n(CCc2ccc(F)cc2)c2nc3ccccc3nc12 | 0 | -8 | -18 | 2 | 0 | . | .
O=C(O)C1=C[C@@H](c2csc3ccccc23)C[C@@H](OCCCCO)O1 | 0 | 0 | -23 | 49* | 0 | 0 | 3%
Cc1nn(C)c(Oc2cccc(Cl)c2)c1C#N | 0 | 1 | 2 | 1 | -1 | . | .
CC1(c2cccc(Br)c2)NC(=O)N(CC(=O)NCC2CCCO2)C1=O (stereo unspecified) | 3 | 1 | 0 | 19 | 0 | . | .
O=C(Nc1ccc(Cl)cc1)N1CCN(C(=O)C2CCCO2)CC1 (stereo unspecified) | 1 | -3 | -20 | -4 | 0 | . | .
O=C(CC1SC(=Nc2ccc(O)cc2)NC1=O)Nc1ccccc1 (stereo unspecified) | 1 | 0 | -5 | 53* | 0 | -3 | 0%
COc1ccc(Cl)cc1NC(=S)N1CCN(c2ncccn2)CC1 | 3 | 3 | 2 | 1 | -2 | . | .
O=C(NCc1ccc(F)cc1)C1CCCN(S(=O)(=O)c2ccc(Br)s2)C1 (stereo unspecified) | -1 | 2 | -3 | -3 | -1 | . | .
SMILES | D1 ag | D1 potentiator | D1 antagonist | TRHR enhancer-1 | TRHR agonist-1 | TRHR enhancer-2 | TRHR agonist-2
O=c1[nH]c2ccc(NCc3ccc(-c4ccc(Cl)cc4)o3)cc2[nH]1 | -3 | 0 | -9 | 9 | -3 | . | .
Cc1cc(C)c(OCC(=O)Nc2ccc(S(=O)(=O)N3CCOCC3)cc2)c(C)c1 | 28 | -2 | -2 | 41* | 1 | -9 | 1%
N#Cc1ccc(-c2cccnc2)nc1SCC(=O)c1ccccc1 | 108* | 0 | -28 | -3 | 38* | -5 | 5%
CCOc1ccccc1OCCCC(=O)Nc1sccc1C(N)=O | 8 | -3 | -5 | 3 | -1 | . | .
CS(=O)(=O)c1ccc(C(=O)NCc2ccc(F)cc2)cc1 | 1 | -3 | 12 | 60* | 0 | -1 | 6%
COCCNC(=O)c1cc2c(=O)n3cccc(C)c3nc2n1C | 2 | 4 | 1 | 41* | 0 | ? | -1%
CC(C)CCNC(=O)CCn1c(=S)oc2ccccc21 | 0 | -6 | -9 | 53* | 0 | 0 | 2%
Cc1cc(C=C2C(=O)c3ccccc3C2=O)c(C)n1-c1ccc(C(=O)O)cc1 | 2 | -2 | 9 | 49* | 5 | -10 | ?
CC(=O)c1cccc(NC(=O)COC(=O)COc2ccc(Cl)cc2)c1 | 19 | 2 | -6 | -1 | -1 | . | .
COc1ccc(N2C(=O)CSCC2=O)cc1OC | 4 | 3 | 9 | 0 | 1 | . | .
CC1=NN(c2ccccc2)C(=O)/C1=C/c1cccs1 | 0 | 9 | 0 | -10 | 28 | -13 | 1%
O=C(NC1CCCCC1)C(c1ccc2ncccc2c1)N(Cc1ccccc1)C(=O)c1cccs1 (stereo unspecified) | 1 | 4 | 17 | 59* | 1 | -6 | 1%
COc1ccccc1CNC(=O)C/C(C)=N/NC(=O)Cc1ccccc1 | 2 | 4 | -7 | 41* | 1 | -4 | 1%
CCCCCc1ccc(OCCCC[n+]2ccc(C)cc2)c(CCCCC)c1 | 202* | 20 | -12 | -11 | 35* | -13 | ?
O=C(NCCc1ccc(Cl)cc1)c1cc(-c2ccccn2)nc2ccccc12 | 9 | 0 | 4 | 49* | 0 | -3 | 2%
CCOC(=O)C1=C(C)NC(SCC(N)=O)=C(C#N)C1c1cccs1 (stereo unspecified) | 2 | -5 | 35 | 9 | -1 | . | .
Cc1cc(C(=O)NCCN2CCOCC2)ccc1[N+](=O)[O-] | 2 | -4 | -1 | 45* | 1 | 0 | -1%

Source: PubChem (National Center for Advancing Translational Sciences (NCATS))
